Reference: PubChem BioAssay (NCATS)
Results filed as inconclusive are left out. Entries that show only a call come without a potency. Active and inactive are the calls of the source. Unless noted, calls come from the whole dose curve; as a rule, active = well fitted curve in the direction sought with a large enough effect; inconclusive = small, poorly fitted or top-dose-only effect, or another doubt; inactive = no such curve, though single readings can be large; an effect the other way counts as inactive or inconclusive.

How the values were obtained:
[1] = Cell Viability - H-4-II-E (AID 543);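 note: cells exposed to compound for 40 hours; nearly all actives have a fitted effect of over 35% in size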
How it was run: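 Cells seeded at 1500 per well and rested 5 hr; compounds added; 40 hr incubation at 37 °C; CellTiter-Glo added, 20 min at room temperature; luminescence read. Hill-equation fits gave AC50.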

[2] = Cell Viability - SH-SY5Y (AID 544); conditions: SH-SY5Y neuroblastoma cell viability; viability change, negative = cytotoxic: at 92.2 µM (top of the series);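 note: cells exposed to compound for 40 hours; nearly all actives have a fitted effect of over 55% in size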
How it was run: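 Cells were plated at 1500 per well and allowed 5 hr at 37 °C. Compounds were added across a concentration range and incubated 40 hr at 37 °C. CellTiter-Glo was added for 20 min at room temperature before luminescence reading.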

[3] = Cell Viability - Renal Proximal Tubule (AID 545);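 note: cells exposed to compound for 40 hours; nearly all actives have a fitted effect of over 40% in size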
How it was run: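 Rat kidney proximal tubule cells, freshly isolated; 1000 cells/well, 5 hr settle, compound 40 hr 37 °C. CellTiter-Glo 20 min RT, luminescence read. AC50 by standard Hill fit.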

[4] = Cellular Toxicity (caspase-3) Hek293 (AID 664); conditions: HEK293 caspase-3 activation, DMSO = 0%, 100 µM tamoxifen = 100%; at 92.2 µM (top of the series);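 note: cells exposed to compound for 16 h at 37 °C before readout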
How it was run: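 qHTS, HEK293 (human embryonic kidney), 16 h cpd exposure in complete medium. Caspase-3/7 activation = luminescence increase; normalized to DMSO/100 uM tamoxifen; Hill-fit AC50.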

[5] = Cell Viability - LYMP2-003 (AID 965);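 note: cells exposed to compounds for 24 h before reading; nearly all actives have a fitted effect of over 50% in size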
How it was run: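 CellTiter-Glo luminescence (cellular ATP) after 24 h compound exposure at 37 C in complete medium; 2500 cells/well, 5 h settling beforehand. Concentration-response fitted to standard Hill equation for AC50. Tetraoctylammonium bromide served as positive control.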

[6] = Cell Viability - LYMP2-009 (AID 968); note: nearly all actives have a fitted effect of over 55% in size
[7] = Cell Viability - LYMP2-013 (AID 970); note: nearly all actives have a fitted effect of over 55% in size
How it was run: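 Cytotoxicity is scored as a concentration-dependent drop in intracellular ATP in human lymphoblastoid cells after 24 hr compound exposure at 37 C. ATP is quantified by luciferase luminescence, and AC50 values come from Hill-equation modeling.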

[8] = Cell Viability - LYMP2-019 (AID 973); note: nearly all actives have a fitted effect of over 55% in size
How it was run: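 Cytotoxicity is scored as a concentration-dependent drop in cellular ATP after cells (2500/well) receive compound for 24 hr at 37 C. Tetraoctylammonium bromide serves as positive control.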

[9] = Cell Viability - LYMP2-025 (AID 976)
How it was run: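 Acute cytotoxicity is scored as a concentration-dependent fall in intracellular ATP, measured by luciferase luminescence, in human lymphoblastoid LYMP2-025 cells exposed to compound for 24 hours at 37 C. AC50 values come from standard Hill fits.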

[10] = Cell Viability - LYMP2-002 (AID 977)
How it was run: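 In this qHTS viability screen, 2500 human lymphoblastoid cells per well receive compound for 24 hr at 37 C, and luciferase-based ATP luminescence gives the viability signal. Tetraoctylammonium bromide serves as positive control.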

[11] = Cell Viability - LYMP2-006 (AID 978); note: nearly all actives have a fitted effect of over 60% in size
How it was run: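 qHTS, 1536-well; 2500 cells/well, 5 hr 37 C; cpd 24 hr 37 C; CellTiter-Glo 30 min RT; luminescence. Tetraoctylammonium bromide pos. ctrl. AC50 via Hill eqn.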

[12] = Cell Viability - LYMP2-008 (AID 980); note: nearly all actives have a fitted effect of over 60% in size
How it was run: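 Cells seeded at 2500/well and rested 5 hr at 37 C; compounds added over a concentration range and incubated 24 hr at 37 C; CellTiter-Glo added, 30 min at room temperature; luminescence read and AC50 fitted with Hill model.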

[13] = Cell Viability - LYMP2-012 (AID 982)
[14] = Cell Viability - LYMP2-020 (AID 986); note: nearly all actives have a fitted effect of over 55% in size
How it was run: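 Seed 2500 cells per well and incubate 5 hr at 37 C. Add compounds at a concentration series and incubate 24 hr at 37 C. Add CellTiter-Glo, wait 30 min at RT, read luminescence, and fit a Hill curve for AC50.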

[15] = Cell Viability - LYMP2-022 (AID 987); note: nearly all actives have a fitted effect of over 55% in size
How it was run: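 Cells were seeded at 2500 per well, rested 5 hr at 37 C, and treated with titrated compounds for 24 hr at 37 C. Cellular ATP was then quantified by luciferase luminescence, and AC50 values were derived from Hill-modelled concentration-response curves.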

[16] = Cell Viability - LYMP2-026 (AID 989); note: nearly all actives have a fitted effect of over 50% in size
How it was run: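 Cells are seeded at 2500 per well and held 5 hr at 37 C. Compounds are added in concentration series for 24 hr, then CellTiter-Glo reagent is applied and luminescence read.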

[17] = Cell Viability - LYMP1-002 - Assay at 40 hr (AID 994); note: nearly all actives have a fitted effect of over 60% in size
How it was run: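 Cells are plated at 2500 per well and rested 5 hr at 37 C. Compounds are added and incubated 40 hr at 37 C. CellTiter-Glo reagent is added for 30 min at room temperature before luminescence is read.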

[18] = qHTS assay for small molecule agonists of retinoid X receptor alpha signaling (AID 588544; calls by dose curve); conditions: HEK293T RXRa-UAS-bla, beta-lactamase reporter, 18 h; 530 nm emission
[19] = target: Retinoic acid receptor RXR-alpha (Homo sapiens) (UniProt P19793); assay: as above
[20] = target: Tumor necrosis factor (Homo sapiens) (UniProt P01375); assay: qHTS assay to identify small molecules that stimulate Tumor Necrosis Factor-alpha (TNF-alpha) secretion (AID 651757; active = well fitted curve in the direction sought with a large enough effect in the signal ratio; the % refers to the signal ratio)
How it was run: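 Human monocytic THP-1 cells are plated, treated with compound and held at 37 C for 17 hrs. Labeled anti-TNF-alpha antibody mixture is then added; after 3 hr at room temperature, TR-FRET signal reports secreted TNF-alpha.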

Sequence of Retinoic acid receptor RXR-alpha (Homo sapiens) (P19793 whole entry, looked up): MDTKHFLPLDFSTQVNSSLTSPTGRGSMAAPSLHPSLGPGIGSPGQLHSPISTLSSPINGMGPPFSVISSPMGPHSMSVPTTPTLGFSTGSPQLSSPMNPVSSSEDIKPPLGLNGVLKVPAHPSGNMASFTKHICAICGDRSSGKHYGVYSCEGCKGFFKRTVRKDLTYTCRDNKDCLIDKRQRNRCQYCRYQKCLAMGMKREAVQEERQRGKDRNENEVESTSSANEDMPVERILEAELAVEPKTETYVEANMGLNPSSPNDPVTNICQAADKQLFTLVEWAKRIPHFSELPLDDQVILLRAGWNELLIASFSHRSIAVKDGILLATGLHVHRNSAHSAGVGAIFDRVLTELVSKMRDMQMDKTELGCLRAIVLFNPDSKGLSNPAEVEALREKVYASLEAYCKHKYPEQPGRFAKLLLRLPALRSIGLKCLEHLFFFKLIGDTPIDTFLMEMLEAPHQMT
Sequence of Tumor necrosis factor (Homo sapiens) (P01375 whole entry, looked up): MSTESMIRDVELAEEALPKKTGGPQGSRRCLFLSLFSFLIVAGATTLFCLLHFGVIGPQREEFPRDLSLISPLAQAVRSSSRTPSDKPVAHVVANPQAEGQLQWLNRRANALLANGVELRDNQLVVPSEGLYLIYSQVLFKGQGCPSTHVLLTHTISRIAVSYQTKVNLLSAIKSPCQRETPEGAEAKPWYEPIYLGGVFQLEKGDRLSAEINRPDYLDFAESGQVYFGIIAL

Structure (SMILES)	Potency [1]	Potency [2]	outcome [3]	caspase-3 activation [4]	Potency [5]	Potency [6]	Potency [7]	Potency [8]	Potency [9]	Potency [10]	Potency [11]	Potency [12]	Potency [13]	Potency [14]	Potency [15]	Potency [16]	Potency [17]	max response [18] [%]	outcome [19]	outcome [20]
CCCBr	inactive	inactive	inactive	2.6% (inactive)	inactive	inactive	inactive	inactive	inactive	inactive	inactive	inactive	inactive	inactive	inactive	inactive	inactive	-13.5	inactive	inactive
CCCCCc1cc(O)cc(O)c1	inactive	inactive	inactive	1.25% (inactive)	inactive	inactive	inactive	inactive	inactive	inactive	inactive	inactive	inactive	inactive	inactive	inactive	inactive	0.917	inactive	inactive
CCCCCC[N+](=O)[O-]	inactive	inactive	inactive	-0.935% (inactive)	inactive	inactive	inactive	inactive	inactive	inactive	inactive	inactive	inactive	inactive	inactive	inactive	inactive	-16.5	inactive	inactive
N#CCc1ccccc1	inactive	inactive	inactive	-1.14% (inactive)	inactive	inactive	inactive	inactive	inactive	inactive	inactive	inactive	inactive	inactive	inactive	inactive	inactive	-3.72	inactive	inactive
CCC(Cl)[N+](=O)[O-] (stereo not drawn)	inactive	inactive	inactive	-0.0531% (inactive)	inactive	inactive	inactive	inactive	inactive	inactive	inactive	inactive	inactive	inactive	inactive	inactive	inactive	-8.6	inactive	inactive
CN(C)N=O	inactive	inactive	inactive	5.49% (inactive)		inactive	inactive	inactive	inactive	inactive	inactive	inactive	inactive	inactive	inactive	inactive	inactive	-8.99	inactive	inactive
OCCBr	inactive	inactive	inactive	0.017% (inactive)	inactive	inactive	inactive	inactive	inactive	inactive	inactive	inactive	inactive	inactive	inactive	inactive	inactive	1.51	inactive	inactive
ClC(Cl)C(Cl)Cl	inactive	inactive	inactive	-0.455% (inactive)	inactive	inactive	inactive	inactive	inactive	inactive	inactive	inactive	inactive	inactive	inactive	inactive	inactive	-4.19	inactive	inactive
C=CC(=O)OC	inactive	inactive	inactive	2% (inactive)	inactive	inactive	inactive	inactive	inactive	inactive	inactive	inactive	inactive	inactive	inactive	inactive	inactive	-10.9	inactive	inactive
CC(C)(Cl)[N+](=O)[O-]	inactive	inactive	inactive	-0.194% (inactive)	inactive	inactive	inactive	inactive	inactive	inactive	inactive	inactive	inactive	inactive	inactive	inactive	inactive	-3.38	inactive	inactive
Cc1ccc([N+](=O)[O-])cc1	inactive	inactive	inactive	-0.449% (inactive)	inactive	inactive	inactive	inactive	inactive	inactive	inactive	inactive	inactive	inactive	inactive	inactive	inactive	-18.4	inactive	inactive
Cl/C=C/Cl	inactive	inactive	inactive	-0.612% (inactive)	inactive	inactive	inactive	inactive	inactive	inactive	inactive	inactive	inactive	inactive	inactive	inactive	inactive	1.12	inactive	inactive
CN(C)c1ccccc1	inactive	inactive	inactive	-0.669% (inactive)	inactive	inactive	inactive	inactive	inactive	inactive	inactive	inactive	inactive	inactive	inactive	inactive	inactive	-3.38	inactive	inactive
O=[N+]([O-])c1ccccc1-c1ccccc1	inactive	inactive	inactive	-1.39% (inactive)	inactive	inactive	inactive	inactive	inactive	inactive	inactive	inactive	inactive	inactive	inactive	inactive	inactive	-6.95	inactive	inactive
Clc1ccc(C(Cl)(Cl)Cl)cc1Cl	inactive	inactive	inactive	1.11% (inactive)	inactive	inactive	inactive	inactive		inactive	inactive	inactive	inactive	inactive	inactive	inactive	inactive	-3.09	inactive	inactive
